From publication PMC9574860, “Chemical Toolkit for PARK7: Potent, Selective, and High-Throughput” (Journal of Medicinal Chemistry, 2022)
Screen size: about 7,900 compounds; about 400 (5.1%) showed an effect of 50% or more. Shown is part of a subset that was picked to be rich in strong results.

The compounds below were run against Parkinson's disease protein 7 (PARK7/DJ1) (human, UniProt Q99497) (assay: primary screen, percent inhibition; read as competition with a fluorescent probe by fluorescence polarization; higher = more effect of the substance). Settings: 100 µM.
Parkinson's disease protein 7 (PARK7/DJ1), sequence (Q99497 whole entry, looked up, the tested form may be a part): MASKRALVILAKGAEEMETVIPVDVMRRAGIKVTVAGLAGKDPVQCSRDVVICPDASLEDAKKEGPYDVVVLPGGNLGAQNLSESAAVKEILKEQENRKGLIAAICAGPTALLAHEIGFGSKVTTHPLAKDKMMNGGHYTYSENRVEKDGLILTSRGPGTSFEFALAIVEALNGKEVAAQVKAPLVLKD
Method in brief: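 Covalent fragments at 100 μM final were incubated 2 h with 0.2 μM PARK7, then 20 nM probe JYQ-107 added for a further 2 h. Fluorescence polarization read at 480/520 nm; relative FP loss versus reference controls gave remaining enzyme activity.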
In the case of `OB(O)c1ccc(OCC2CCCCO2)cc1` (stereo not drawn), the Inhibition % is reported as 27.9%.
With `O=C(c1ccccc1)N1CC(S(=O)(=O)F)C1` the Inhibition % was 35.6%.
`C=CC(=O)N1CCCC1c1cccc2c1OCCO2` (stereo not drawn) was tested, and the Inhibition % was 4.1%.
In the case of `O=C(CCl)COc1ccc(Cl)cc1`, the Inhibition % is reported as 97.8%.
Compound `Cl.ClCCN1CC2CCC(C1)O2` has an Inhibition % of 3.05%.
Compound `C=CC(=O)N1CCOc2ccc(F)cc2C1` has an Inhibition % of 11.2%.
For `CN(Cc1cc(Br)cs1)C(=O)CCl`, the Inhibition % was 42.9%.
Work on `O=C(Nc1ccccc1)C1CCN(C(=O)CCl)CC1` yielded an Inhibition % of 12.6%.
`COc1ccc(-c2nc(C#N)c(N3CCCC3)o2)cc1` was tested, and the Inhibition % was 5.17%.
For `C=CC(=O)Nc1cc(F)ccc1C`, the Inhibition % was 3.57%.
Compound `CC1(C)OB(c2ccc(N)c(CO)c2)OC1(C)C` has an Inhibition % of 7.71%.
For `COCCNC(=O)C(C#N)=Cc1c(Cl)cccc1Cl`, the Inhibition % was 2.17%.
Work on `CC1(C)CC(OS(C)(=O)=O)CCO1` (stereo not drawn) yielded an Inhibition % of 8.17%.
In the case of `COC(=O)c1ccc(Cl)c(S(=O)(=O)F)c1`, the Inhibition % is reported as 9.08%.
With `CC1CCN(C(=O)CCl)c2ccccc2S1` (stereo not drawn) the Inhibition % was 6.09%.
`NC(=O)c1ccsc1NC(=O)CCl` was tested, and the Inhibition % was 84.7%.
Work on `C=CC(=O)Nc1ccc2c(c1)CCCO2` yielded an Inhibition % of 7.61%.
In the case of `CN(Cc1ccccc1Br)C(=O)CCl`, the Inhibition % is reported as 93.9%.
With `O=C(CCl)c1cn(-c2ccc(F)cc2)nn1` the Inhibition % was 5.02%.
For `O=C1CCc2cc(C(=O)CCl)ccc2N1`, the Inhibition % was 52.8%.
`COc1cccc(C2CCCN2C(=O)CCl)c1` (stereo not drawn) gave an Inhibition % of 2.56%.
`C=CC(=O)N1CCC(C)C(OC)C1` (stereo not drawn) gave an Inhibition % of 7.85%.
In the case of `CNC(=O)CNS(=O)(=O)C=Cc1ccc(Cl)cc1`, the Inhibition % is reported as 0.98%.
`O=C(CCl)c1ccc2[nH]c(=O)[nH]c2c1` was tested, and the Inhibition % was 63.2%.
Compound `O=C(O)Cc1ccc(CS)cc1` has an Inhibition % of 58.7%.
`O=C(NCC1CCC(O)C1)c1cc(B(O)O)ccc1F` (stereo not drawn) showed an Inhibition % of 1.49%.
With `Cc1ccn(S(=O)(=O)c2ccc(C(C)(C)C)cc2)n1` the Inhibition % was 4.34%.
In the case of `COc1cc(SC#N)ccc1O`, the Inhibition % is reported as 15.4%.
With `COC(=O)c1cccc(NC(=O)CCl)c1` the Inhibition % was 25.2%.
Compound `Cc1ccc(S(=O)(=O)N2CCCCC2C2OCCO2)cc1` (stereo not drawn) has an Inhibition % of 3.92%.
`CC1(C)OB(c2cccc(CN3CCOCC3)c2)OC1(C)C.Cl` gave an Inhibition % of 25.8%.
`CC(C)N1CCOC(CCl)C1` (stereo not drawn) showed an Inhibition % of 5.12%.
In the case of `Cc1noc(C)c1CCn1ccnc1C#N`, the Inhibition % is reported as 0.0226%.
`C=CC(=O)NC1C2Cc3ccccc3C21` (stereo not drawn) was tested, and the Inhibition % was 11.1%.
`CN1CN=C(S)NC1` was tested, and the Inhibition % was 3.57%.
Compound `NC(=O)CCc1ccc(C(=O)CCl)cc1` has an Inhibition % of 82.5%.
`CC(=O)N1CCc2sc(C(=O)CCl)cc2C1` showed an Inhibition % of 73.5%.
In the case of `CC(=O)NCCc1ccc(C(=O)CCl)cc1F`, the Inhibition % is reported as 81.3%.
`Cc1occc1-c1nnc(SC2CCOC2=O)n1C` (stereo not drawn) gave an Inhibition % of 12.4%.
`O=C(CCl)Nc1ccc2c(c1)OCCCO2` gave an Inhibition % of 57.7%.
`CC(C)NC(=O)C(C#N)=Cc1cc(F)ccc1F` was tested, and the Inhibition % was 1.67%.
`O=C(CN1C(=O)CCC1=O)c1ccccc1F` showed an Inhibition % of 9.1%.
Work on `COCC(C)NC(=O)C(C#N)=Cc1occc1C` (stereo not drawn) yielded an Inhibition % of 5.2%.
In the case of `O=S(=O)(F)CCn1nnc2ccccc21`, the Inhibition % is reported as 8.8%.
Work on `C=CC(=O)NC1CCCc2c1cnn2C` (stereo not drawn) yielded an Inhibition % of 6.84%.
`CCC(=O)N1CCc2cc(C(=O)CCl)ccc21` was tested, and the Inhibition % was 3.43%.
Work on `N#CC(=Cc1ccccc1)C(=O)N1CCC(C(N)=O)CC1` yielded an Inhibition % of 9.67%.
`NC(=O)c1ccc(OCCCl)cc1` was tested, and the Inhibition % was -3.9%.
`Cc1cc(-n2c(C)cc(C(=O)CCl)c2C)no1` gave an Inhibition % of 7.75%.
Compound `Cn1cnc2ccc(S(=O)(=O)F)cc21` has an Inhibition % of 43.4%.
`C=CS(=O)(=O)c1ccc(C#N)cn1` was tested, and the Inhibition % was 1.18%.
`O=C(CCl)Nc1ccc(Cl)cc1` was tested, and the Inhibition % was 60.3%.
`CCCOc1cc(C)c(C)cc1S(=O)(=O)n1ccnc1C` gave an Inhibition % of 8.09%.
`CCN(C(=O)CCl)c1ccccc1` was tested, and the Inhibition % was 44.6%.
Work on `C=CC(=O)N1CCN(CC)C(=O)C1(C)C` yielded an Inhibition % of 2.96%.
`O=C(O)c1cccc(NS(=O)(=O)C=Cc2ccccc2)c1` showed an Inhibition % of -0.0382%.
`C=CC(=O)N1CCCC(c2nn(C)cc2C(=O)O)C1` (stereo not drawn) was tested, and the Inhibition % was 0.724%.
Compound `CC(c1ccsc1)N1CCN(c2ccc(C#N)nc2)CC1` (stereo not drawn) has an Inhibition % of 7.22%.
Work on `C=CS(=O)(=O)c1ccccc1` yielded an Inhibition % of 9.43%.
`Cc1ccc(-n2cnc(Cl)c2C#N)cc1` was tested, and the Inhibition % was 6.79%.
`CCOC1CC(c2nc(-c3cccc(B(O)O)c3)no2)C1` (stereo not drawn) showed an Inhibition % of -4.81%.
`CCCc1nnc(NS(=O)(=O)c2ccc(S(=O)(=O)F)cc2)o1` was tested, and the Inhibition % was 49.9%.
With `C=CC(=O)N1CCOCC(C)C1` (stereo not drawn) the Inhibition % was 6.12%.
